Consider twelve molecules from PubChem BioAssay (Tox21).

In the assay the target is Beta-2 adrenergic receptor (Homo sapiens) (UniProt P07550). Kind of assay: Adrenergic beta2 receptor (ADRB2) small molecule agonists, cell-based qHTS assay (AID 1963593).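 Note: CHO cells stably overexpressing human ADRB2.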 The gist of the method:
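CHO cells stably over-expressing ADRB2 were plated overnight at 37C, then dosed with compounds plus a stimulation mix containing 100uM IBMX and 25uM Ro-20-1724 for 0.5hr at room temperature. cAMP was measured by HTRF competition, 1hr.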
Background: In qHTS, concentration-response curves come from the screen itself.

Inconclusive results are not listed. A call without a number means that no potency is given here. The source made the active and inactive calls. Calls come from the whole dose curve.

Chain of Beta-2 adrenergic receptor (Homo sapiens) (P07550 whole entry, looked up): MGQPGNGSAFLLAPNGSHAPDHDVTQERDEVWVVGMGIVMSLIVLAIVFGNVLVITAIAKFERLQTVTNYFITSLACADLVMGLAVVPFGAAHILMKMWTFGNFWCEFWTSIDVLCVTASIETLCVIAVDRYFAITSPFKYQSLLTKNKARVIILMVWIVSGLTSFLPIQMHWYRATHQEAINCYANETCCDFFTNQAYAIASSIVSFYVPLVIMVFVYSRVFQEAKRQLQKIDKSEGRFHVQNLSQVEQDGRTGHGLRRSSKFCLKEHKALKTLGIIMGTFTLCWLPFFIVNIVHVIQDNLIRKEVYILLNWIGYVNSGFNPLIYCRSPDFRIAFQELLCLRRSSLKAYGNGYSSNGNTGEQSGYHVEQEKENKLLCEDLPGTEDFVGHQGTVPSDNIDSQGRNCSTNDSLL

As for `O=S(=O)(O)c1ccc(O)c2ncccc12`, the Potency entry was “inactive”.
With `Oc1ccc(Cl)c2cccnc12` the entry was “inactive”; with `CC1(C)S[C@@H]2[C@H](NC(=O)C(c3ccccc3)S(=O)(=O)O)C(=O)N2[C@H]1C(=O)O` (some centres not stated), “inactive”.
As for `CCCCNS(=O)(=O)c1ccc(C)cc1`, the entry is “inactive”.
With `CC(C)(C)c1n[nH]c(=S)n(N)c1=O` the entry was “inactive”; with `O=C(O)c1cccc(C(=O)O)c1C(=O)O`, “inactive”; with `O=C(O)CCN(C1(C(=O)NO)CCCC1)S(=O)(=O)c1ccc(Oc2ccc(F)cc2)cc1`, “inactive”.
In the case of `Cc1ccc2cccnc2c1`, the Potency entry was “inactive”.
With `CC/C=C\CC/C=C/C(OCC)OCC` the entry was “inactive”; with `CC(C)=CCOC(=O)c1ccccc1`, “inactive”; with `NCC(=O)CCC(=O)O`, “inactive”.
As for `COC(=O)c1c(C)cc(O)c(C)c1O`, the entry is “inactive”.
